# From PubChem BioAssay (NCI)
# About 83,000 compounds went through this panel and 20% of them were active in at least one assay; those are over-represented in the sample as a whole.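 Step 1: grow cells in 96-well plates. Step 2: add test compound at a single concentration. Step 3: incubate 48 h. Step 4: record percent growth.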 Values without a mark were called inactive. The source made the active and inactive calls. How the source made its calls: active means growth percent below 10; inactive means the rest.
# Tests used:
# Assay in all cases: NCI-60 one-dose screen, 48 h (100 = growth as untreated, 0 = no growth, -100 = all killed)
# Settings in all cases: 10 µM unless noted
# [1] = tested on: SR leukemia
# [2] = tested on: OVCAR-8 ovarian
# [3] = tested on: OVCAR-5 ovarian
# [4] = tested on: OVCAR-4 ovarian
# [5] = tested on: IGROV1 ovarian
# [6] = tested on: OVCAR-3 ovarian
# [7] = tested on: HS 578T breast
# [8] = tested on: NCI/ADR-RES ovarian
# [9] = tested on: SK-OV-3 ovarian
# [10] = tested on: RPMI-8226 leukemia
Compound,growth [1],growth [2],growth [3],growth [4],growth [5],growth [6],growth [7],growth [8],growth [9],growth [10]
COc1ccc(/C=C2\c3cc(OC)c(OC)c(OC)c3CC[C@@H]2O)cc1F,3.9% (active),25.4%,76.2%,57%,43%,4.82% (active),37.3%,8.8% (active),–,–
Cc1ccc(Cc2cnc(NC(=O)/C=C/c3ccc(C)o3)s2)cc1,16.2%,62%,60.3%,73.4%,42.2%,-8.25% (active),30.7%,33.9%,42.9%,–
CCN(CCNc1ccc(C)c2sc3cc(Cl)ccc3c(=O)c12)CC(C)(C)O,49.6%,85.5%,70.2%,72.8%,50.7%,91.7%,79.3%,74.6%,45.1%,–
COc1cc(Cc2cc(-c3ccccc3)nn(Cc3ccccc3)c2=O)cc(OC)c1OC,36%,31.9%,69.7%,35.3%,53.1%,46.9%,74.9%,30.5%,82.3%,–
O=C1OCC2=C1C(c1ccccc1)c1cc3c(cc1N2CCO)OCCO3 (stereo not given),–,32.5%,37.5%,31.1%,17.8%,-56.3% (active),-9.64% (active),-26.8% (active),22.4%,27.9%
C=C(C)[C@@H]1CC[C@]2(CO)CC[C@]3(C)[C@H](CC[C@@H]4[C@@](C)(CCCN)[C@H](C(=C)C)CC[C@]43C)[C@@H]12,–,-40.4% (active),-78.5% (active),-67.8% (active),-96.2% (active),-61.7% (active),-52.3% (active),–,-82.4% (active),-43.2% (active)
COc1ccccc1S(=O)(=O)Nc1ccc2c3c(cc(CCC(=O)NCCCCNc4cccc5c4C(=O)N(C4CCC(=O)NC4=O)C5=O)cc13)C(=O)N2C (stereo not given),–,4.39% (active),42%,–,-9.53% (active),30%,-17.8% (active),88.2%,34.6%,53.6%
N[C@@H]1CCC[C@H]1NCCCCN1C(=O)c2cccc3cc([N+](=O)[O-])cc(c23)C1=O,–,32.5%,72.5%,36.6%,25.6%,45.6%,–,73.4%,34%,41.4%
CC1=Nc2cnc(Nc3ccc(N4CCCCC4)cc3)nc2Nc2ccccc21,–,77.2%,82.7%,52.2%,63.3%,94.9%,84.5%,62.6%,104%,–
CCNC(=O)N1CCc2c(Br)c3c(c(OC)c2C1Cc1ccc(OC)cc1)OCO3 (stereo not given),–,49.8%,74.4%,54.3%,35.7%,7.18% (active),16.9%,4.18% (active),27.6%,44.3%
C=C1C(=O)O[C@H]2[C@H]1CC/C(CNC(=O)Cc1c[nH]c3ccccc13)=C\CC[C@@]1(C)O[C@@H]21,–,9.54% (active),46.2%,38.2%,27.7%,-5.5% (active),78.1%,89.9%,106%,-0.862% (active)
COc1ccc(C2CC(c3ccccc3)=NN2C(=O)c2cc(OC)c(OC)c(OC)c2)cc1O (stereo not given),–,24.4%,60.1%,42%,3.37% (active),17%,–,-11.9% (active),54.9%,–
CCCN(CCSSCCNc1nc(N(C)O)nc(N(C)O)n1)c1nc(N(C)O)nc(N(C)O)n1,–,70.9%,58%,55%,83%,51.6%,131%,–,57.1%,42.6%
COC(=O)[C@@]1(C)CC[C@]2(C)CC[C@]3(C)C4=CC=C5C(=CC(=O)C(O)=C5C)[C@]4(C)[C@@H](O)C[C@@]3(C)[C@@H]2C1,–,4.47% (active),66.7%,34%,-46.8% (active),-16.6% (active),27.4%,49%,–,3.73% (active)
CC(C)Cc1nc(Nc2ccccc2)[nH]c(=O)c1C#N,–,64.4%,84.9%,36.8%,71.4%,30.8%,–,62.9%,60%,25.1%
